According to PubChem BioAssay (NCI):
Compounds without any hit were thinned out: in the full panel of roughly 83,000, 20% have a hit.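 Plates (96-well) were seeded with cells, treated with compound at one concentration, and incubated for 48 hours before percent growth was determined.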 Values without a mark were called inactive. Active and inactive are the calls of the source. The calls were made as follows: active = growth percent below 10; inactive = the rest.

Legend:
Experiment in all cases: NCI-60 one-dose screen, 48 h (100 = growth as untreated, 0 = no growth, -100 = all killed)
Settings in all cases: 10 µM unless noted
SR leukemia = test system: SR leukemia
RPMI-8226 leukemia = test system: RPMI-8226 leukemia
OVCAR-5 ovarian = test system: OVCAR-5 ovarian
OVCAR-4 ovarian = test system: OVCAR-4 ovarian
SK-OV-3 ovarian = test system: SK-OV-3 ovarian
IGROV1 ovarian = test system: IGROV1 ovarian
OVCAR-3 ovarian = test system: OVCAR-3 ovarian
HS 578T breast = test system: HS 578T breast
NCI/ADR-RES ovarian = test system: NCI/ADR-RES ovarian
OVCAR-8 ovarian = test system: OVCAR-8 ovarian

SMILES	growth (SR leukemia)	growth (RPMI-8226 leukemia)	growth (OVCAR-5 ovarian)	growth (OVCAR-4 ovarian)	growth (SK-OV-3 ovarian)	growth (IGROV1 ovarian)	growth (OVCAR-3 ovarian)	growth (HS 578T breast)	growth (NCI/ADR-RES ovarian)	growth (OVCAR-8 ovarian)
CC(C)=CCNc1ncnc2c1ncn2C1OC(COP(=O)(O)O)C(O)C1O (stereo not drawn)	-15.2% (active)	109%	74.5%	85.4%	12.9%	54.6%	0.0655% (active)	63.8%	39.1%	–
O=c1ncc(-c2ccc(C(F)(F)F)cc2)c(NC2CCCCCC2)[nH]1	69%	5% (active)	91.3%	53.5%	83.9%	51%	-2.84% (active)	68.6%	102%	–
CCSc1nc(-c2cccs2)n2nc(-c3ccco3)cc2n1	92.7%	53.9%	97.3%	68.9%	106%	87.5%	112%	108%	103%	–
Nc1nc(Nc2ccccc2SSc2ccccc2Nc2nc(N)nc(C(Cl)(Cl)Cl)n2)nc(C(Cl)(Cl)Cl)n1	14.8%	36.1%	82%	65.3%	121%	37%	64.6%	73.4%	48.9%	–
CCOC(CNCc1cc(C)c2[nH]c3ccccc3c2c1C)OCC	77.4%	–	99.3%	58.7%	93.1%	83.9%	83.9%	84.6%	77.2%	89.5%
Cc1cc2c(cc1C)[n+](Cc1ccc3ccccc3n1)cn2Cc1ccc2ccccc2n1	-20.2% (active)	-30.7% (active)	23.6%	–	0.95% (active)	-4.22% (active)	3.63% (active)	27.3%	96.4%	–
COC(=O)CC1=C(c2ccc([N+](=O)[O-])cc2)CCC1=O	104%	–	105%	110%	99.1%	127%	121%	114%	109%	104%
CCOC(=O)c1sc(NC(=O)COc2cccc(/C=C3\Cc4ccc(Cl)cc4C3=O)c2)nc1C	114%	57.5%	101%	118%	114%	–	120%	110%	97%	–
Cc1cc(-c2ccccc2)cc(C)n1	99.4%	–	108%	99.7%	109%	102%	127%	111%	110%	106%
Cc1cccc2nnc(-c3ccccc3)n12	93%	–	107%	104%	121%	115%	129%	146%	107%	109%
O=C(O)CNC(=O)C1(N2C(=O)c3ccccc3C2=O)CCCC1	99.3%	–	101%	99.4%	111%	119%	139%	128%	110%	104%
Nc1ccc(N=Nc2ccccc2)cc1[N+](=O)[O-]	93.2%	–	110%	71.5%	97.9%	62.9%	102%	139%	95.9%	94.7%
CC[C@H]1CN2CCc3cc(OC)c(OC)cc3C2C[C@@H]1CC1NCCc2cc(OC)c(OC)cc21 (stereo partly drawn)	-9.39% (active)	-41% (active)	-12% (active)	-9.56% (active)	-1.2% (active)	–	-30.9% (active)	-12% (active)	-9.95% (active)	–
COc1c(Br)cc(C(c2cc(Br)c(OC)c(Br)c2)c2ccccc2C(=O)O)cc1Br	80.9%	88.7%	99.1%	–	106%	95.7%	109%	101%	98.8%	–
O=C1Nc2ccc(C(=O)O)c(O)c2C1=O	105%	–	95.3%	112%	110%	111%	113%	108%	106%	107%
CC1C(C)N(C(=O)CCl)c2ccccc2N1C(=O)CCl (stereo not drawn)	-29.6% (active)	–	-77.5% (active)	-27.2% (active)	-20.4% (active)	-54.6% (active)	-91.1% (active)	-28.3% (active)	-7.93% (active)	-20.8% (active)
Nc1ccc2c(c1)Cc1cc(Cl)c(Cl)cc1-2	70.4%	–	82.6%	78.6%	69.1%	89.1%	7.25% (active)	67.9%	62.9%	86.4%
COc1ccc2[nH]c(=O)c(CNc3ccc(Nc4nccc(-c5ccc(Cl)cc5)n4)cc3)cc2c1	54%	77.6%	103%	–	118%	89.1%	89.3%	101%	92.5%	–
C[C@H](C(=O)N[C@@H](Cc1ccc(-c2ccccc2)cc1)C(=O)NC1CC(C)(C)NC(C)(C)C1)c1ccc(-c2ccccc2)c(F)c1	-27.5% (active)	-43.6% (active)	-48.9% (active)	–	-17.1% (active)	-36.8% (active)	-92.1% (active)	-31.6% (active)	60.4%	–
O=[N+]([O-])c1ccc(N=Nc2c(Cl)cc(O)cc2Cl)cc1	3.27% (active)	–	25.3%	12.1%	13.3%	6.67% (active)	-25.3% (active)	-20% (active)	-19.7% (active)	6.5% (active)
Nc1ccc2c(c1Br)Cc1ccccc1-2	93.6%	–	94.6%	98.6%	95.4%	108%	99.1%	95.4%	100%	98.6%
O=C1N=C(N2CCOCC2)S/C1=C\c1cn(-c2ccccc2)nc1-c1ccccc1	71.5%	–	109%	25.1%	83.3%	79.9%	58%	57.4%	60.2%	69.9%
CCN(CC)CCCCCCCNc1c2ccc(Cl)cc2nc2ccc(OC)cc12	-16.5% (active)	–	-8.18% (active)	-43% (active)	-30.7% (active)	-64.3% (active)	-39.6% (active)	-42.7% (active)	12.7%	-41.8% (active)
O=C(COc1ccc(/C=C2\Cc3ccccc3C2=O)cc1)c1ccc(Cl)cc1	117%	90.3%	102%	112%	112%	–	128%	105%	92.6%	–
CCC(=O)Nc1cc2c(cc1Cl)-c1ccccc1C2	101%	–	85.5%	101%	107%	86.4%	106%	111%	90.1%	98%
COc1cc(/C=N/NC(=O)c2ccc(C(F)(F)F)nc2Nc2cc(Cl)ccc2C)cc(OC)c1OC	91.8%	64.7%	103%	104%	106%	–	123%	104%	98.3%	–
OCCN1CCN(CCCN2c3ccccc3Sc3ccc(C(F)(F)F)cc32)CC1	-42.9% (active)	18.8%	–	62.5%	73.8%	24.5%	53.4%	24.6%	46.8%	–
O=C(c1ccc(N2CCOCC2)cc1[N+](=O)[O-])N1CCOCC1	423%	128%	102%	52%	110%	–	110%	33%	108%	–
CCc1ccc(-c2nc(SCC(=O)NC3CCCCC3)n[nH]2)cc1	12.6%	32.8%	94.2%	72.6%	84.8%	–	64%	74.6%	75.4%	–
Cn1ccnc1C(=O)/C=C/c1ccc(C(=O)Nc2nc3ccccc3[nH]2)cc1	11.2%	10.7%	59.9%	36.7%	77.2%	–	7.54% (active)	40.2%	24.6%	–
